According to article PMC11024108:

molecular target: Stress-70 protein, mitochondrial (UniProt P38646); experiment: cross-link between two proteins; cross-linking mass spectrometry

Sequence of V-type proton ATPase subunit D, P57746 (P57746 whole entry): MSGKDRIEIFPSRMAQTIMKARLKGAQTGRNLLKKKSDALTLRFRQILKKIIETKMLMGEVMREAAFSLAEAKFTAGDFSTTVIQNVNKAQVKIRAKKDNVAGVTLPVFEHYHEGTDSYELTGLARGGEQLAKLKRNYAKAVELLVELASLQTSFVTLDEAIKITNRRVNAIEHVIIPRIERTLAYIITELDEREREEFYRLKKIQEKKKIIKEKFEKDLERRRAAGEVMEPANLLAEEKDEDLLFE

Listed as a hit, yes:
Pyrroline-5-carboxylate reductase 1, mitochondrial, P32322
Electron transfer flavoprotein subunit beta, P38117
Mitochondrial import inner membrane translocase subunit TIM44, O43615

molecular target: V-type proton ATPase 116 kDa subunit a 1 (UniProt Q9Z1G4); experiment: as above
Sequence (Q9Z1G4 whole entry): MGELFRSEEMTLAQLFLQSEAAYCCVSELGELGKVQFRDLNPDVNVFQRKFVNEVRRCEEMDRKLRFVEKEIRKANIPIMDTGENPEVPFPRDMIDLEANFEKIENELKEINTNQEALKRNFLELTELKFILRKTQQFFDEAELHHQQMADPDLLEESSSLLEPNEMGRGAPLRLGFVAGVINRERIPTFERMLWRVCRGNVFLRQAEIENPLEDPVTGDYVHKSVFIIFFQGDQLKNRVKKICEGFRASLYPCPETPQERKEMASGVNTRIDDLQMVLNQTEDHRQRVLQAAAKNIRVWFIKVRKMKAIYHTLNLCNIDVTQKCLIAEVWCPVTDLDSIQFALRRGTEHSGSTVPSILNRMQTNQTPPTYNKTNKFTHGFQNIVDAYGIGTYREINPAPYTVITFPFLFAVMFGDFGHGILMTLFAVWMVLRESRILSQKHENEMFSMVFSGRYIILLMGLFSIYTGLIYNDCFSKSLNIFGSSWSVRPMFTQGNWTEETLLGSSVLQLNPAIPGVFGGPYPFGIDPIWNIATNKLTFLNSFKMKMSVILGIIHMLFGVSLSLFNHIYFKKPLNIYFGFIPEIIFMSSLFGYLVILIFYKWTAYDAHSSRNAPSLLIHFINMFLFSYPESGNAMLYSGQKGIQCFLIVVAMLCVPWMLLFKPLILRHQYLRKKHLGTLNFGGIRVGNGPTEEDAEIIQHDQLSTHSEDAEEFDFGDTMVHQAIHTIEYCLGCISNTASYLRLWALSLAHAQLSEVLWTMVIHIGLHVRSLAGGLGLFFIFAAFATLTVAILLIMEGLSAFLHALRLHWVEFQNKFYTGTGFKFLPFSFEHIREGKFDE

Listed as a hit, yes:
V-type proton ATPase subunit H, Q8BVE3
V-type proton ATPase subunit S1, Q9R1Q9
Vesicle-associated membrane protein 1, Q62442

molecular target: V-type proton ATPase subunit B, brain isoform (UniProt P62814); experiment: as above
Sequence (P62814 whole entry, canonical isoform): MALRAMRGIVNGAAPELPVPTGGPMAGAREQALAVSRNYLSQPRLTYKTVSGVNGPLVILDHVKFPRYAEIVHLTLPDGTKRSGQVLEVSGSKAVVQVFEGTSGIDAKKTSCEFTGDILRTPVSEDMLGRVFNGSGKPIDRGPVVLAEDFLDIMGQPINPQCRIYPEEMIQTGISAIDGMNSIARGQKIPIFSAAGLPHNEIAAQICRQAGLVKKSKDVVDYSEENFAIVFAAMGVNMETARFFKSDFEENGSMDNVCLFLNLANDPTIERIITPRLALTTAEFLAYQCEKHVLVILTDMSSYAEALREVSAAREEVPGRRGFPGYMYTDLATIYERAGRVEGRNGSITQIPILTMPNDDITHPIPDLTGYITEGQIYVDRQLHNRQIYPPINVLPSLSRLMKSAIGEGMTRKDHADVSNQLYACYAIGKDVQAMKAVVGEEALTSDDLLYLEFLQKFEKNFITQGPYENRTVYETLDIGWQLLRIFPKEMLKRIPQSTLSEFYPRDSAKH

Listed as a hit, yes:
V-type proton ATPase subunit D, P57746
V-type proton ATPase subunit E 1, P50518
V-type proton ATPase catalytic subunit A, P50516
